Screens from PubChem.
This is a sample that favours compounds with a hit; in the whole collection about 21% have one here.
Pf growth 48h = P. falciparum growth inhibition at 48 hours (one generation). AID 504832. P. falciparum luciferase growth in erythrocytes, 48 h. actives 5.9% (n = 310,000). Potency, µM (series often up to 28.7 µM), inactives show at the top dose activity change, negative = inhibition, actives largely listed as inhibitors; note: potency is the fitted concentration of half-maximal effect; % is set by controls: 0 for no effect and ±100 for the full control effect
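Luciferase-expressing P. falciparum in infected erythrocytes (2% hematocrit, 0.1% parasitemia final) in RPMI 1640/0.5% Albumax were exposed to compound for 48 hours at 37 C, 5% CO2; growth read as luminescence.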
Cycloheximide cs = affects cycloheximide protein synthesis inhibition readout, counter-screen; actives 12% (n = 300,000); max response, %; cell reporter, cycloheximide protein synthesis inhibition counterscreen; in the data active = max response mostly above about 13%, no sharp cut-off; inactive = mostly below about 14%; note: read at 38.3 µM for the half of the compounds with a filed dose; 0% is about no effect
Pf growth 96h = P. falciparum growth inhibition at 96 hour, primary screen for plastid delayed-death inhibitors; P. falciparum luciferase reporter growth, 96 h; Potency, µM (titrated, usually from 28.7 µM), for inactives: at the top dose activity change, negative = inhibition, hits mostly inhibitors; actives 6.9% (n = 320,000); note: potency is the fitted concentration of half-maximal effect; % is set by controls: 0 for no effect and ±100 for the full control effect
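Parasite growth measured via integrated firefly luciferase reporter in P. falciparum. Infected erythrocytes at 2% hematocrit, 0.05% parasitemia final were treated 96 hours at 37 C under 5% CO2, and luminescence was read.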
HCMV antiviral = human cytomegalovirus inhibition; HFF cells, HCMV-luciferase reporter, 72 h; stronger effect = lower value; actives 4.5% (n = 410,000); AID 1259415; activity change, negative = inhibition, % at 57.5 µM; in the data active = activity change below about -60%; inconclusive = no clear call, values can overlap the other calls; inactive = above about -39%; note: % is set by controls: 0 for no effect and ±100 for the full control effect
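Two-dose cell screen: HFF monolayers treated with compounds and infected with luciferase-expressing HCMV at 1 PFU/cell, 72 h at 37C, then lysed for luciferase measurement.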
HCV inhibitor = blocks hepatitis C virus; actives 3.4% (n = 340,000); Huh7.5.1 HCVcc-Cre infection, luciferase reporter, 44 h; Potency, µM (doses to about 41.8 µM), for inactives: at the highest dose activity change, negative = inhibition, most hits filed as inhibitors; note: potency is the fitted concentration of half-maximal effect; % is set by controls: 0 for no effect and ±100 for the full control effect
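Reporter virus HCVcc-Cre (~0.5 moi) infects cells exposed to compound; seeding density 1,000 cells/well with 4 h settling beforehand. Luminescence, 15 sec read, taken 44 h post-infection following a 15 min RT substrate incubation.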
Shiga toxin inh = Shiga toxin inhibition | Vero cells, Shiga toxin protein synthesis inhibition reporter | inhibition, % at 38.7 µM | actives 9.2% (n = 290,000); in the data active = inhibition mostly above about 28%, no sharp cut-off; inactive = mostly below about 43%; note: 0% is about no effect
* marks the source's active call; other numbers are inactive results; ? = inconclusive; nt = no result given; + = active, no number; [ ] = dose if it differs, or a comment. Unless noted, calls come from the whole dose curve; as a rule, active = well fitted inhibition curve with a large enough effect; inconclusive = small, poorly fitted or top-dose-only effect, or another doubt; inactive = no such curve, though single readings can be large or run the other way.

SMILES	Pf growth 48h	Cycloheximide cs	Pf growth 96h	HCMV antiviral	HCV inhibitor	Shiga toxin inh
CC1CCc2nc(NC(=O)CN3CCOCC3)sc2C1 (stereo unspecified)	48.8%	38.4*	-9.9%	46.8	0.6%	67.8*
Cc1cccc(CSc2nc3c(cc2C#N)CN(C)CC3)c1	10.4µM*	8.6	7.38µM*	32.6	14.1µM*	7.7
COc1ccc(C(C)N2CC34C=CC(O3)C(C(=O)OCC(C)C)C4C2=O)cc1 (stereo unspecified)	9.2%	17.7	14.7µM*	nt	0.1%	62.9
COc1ccccc1/C=C/C(=O)OCCN1CCOCC1	19.9%	8.6	32.3%	35.8	9.1%	11.6
O=C(CN1CCCCC1)NCC(=O)Nc1ccc(Br)cc1C(=O)c1ccccc1	-3.1%	-2.8	122.0%	12.9	11.2µM*	-15.1
COc1cccc(/C=N/n2c(SC)nnc2-c2ccccc2)c1OC	1.5%	-2.1	59.2%	-29.4	-4.9%	-15.4
O=C(Nc1cccc2nsnc12)c1cccs1	132.1%	35.2*	?	60.6	?	99.3*
N#Cc1c(N2CCOCC2)nc(N2CCCCC2)c2c1CCN(C1CCCCC1)C2	nt	-4.8	1.47µM*	nt	-19.4%	-5.5
CSc1ccc(-c2nc(CN3CCCCC3c3cccnc3)c(C)o2)cc1 (stereo unspecified)	8.28µM*	-1.4	-26.0%	-12.9	-0.2%	15.4
Cn1cnc2cnc(Nc3ccc(F)c(Cl)c3)cc21	nt	nt	nt	69.4	nt	nt
COc1ccc2c3c([nH]c2c1)[C@@H](CO)N(C(=O)CC1CC1)CC31CCN(Cc2ccncc2)CC1	nt	nt	nt	-73.7*	nt	nt
O=C(COC(=O)c1ccc(Br)o1)NCc1ccc(Cl)cc1	nt	nt	nt	-19.5	4.6%	nt
COc1ccc(-n2c(/C=C(\C)O)nc(=O)c3c(C)cc(C)nc32)cc1	0.828µM*	4.9	nt	-26.6	-4.3%	-5.5
Cc1oc2ccc(O)c(CN3CCCC3)c2c1C(=O)Nc1cccc(Cl)c1C	nt	nt	nt	-6.4	nt	nt
O=c1[nH]c(SCc2ccccc2)nc2ccsc12	22.2%	36.0*	38.1%	-14.4	1.6%	23.6
CN(C)/C=C1/C=C(C=O)OC1=O	-0.2%	-2.1	-6.3%	-0.6	7.1%	-7.5
O=[N+]([O-])c1ccc(NCCO)c2ncccc12	8.9%	-4.0	15.7%	4.2	?	-13.7
O=C(Nc1ccc2oc(=O)ccc2c1)c1ccc(-c2ccccc2[N+](=O)[O-])o1	5.9%	7.3	15.6%	51.6	?	29.2
O=C1C2CCCCC2C(=O)N1c1ccc(NC2CCN(Cc3ccccc3)CC2)c([N+](=O)[O-])c1 (stereo unspecified)	?	-2.4	-8.1%	-17.4	-9.2%	-3.3
CCOc1ccc(/C=N/O)cc1	17.0%	-3.5	nt	24.1	-8.6%	-12.8
COc1ccc(OCc2cc(C(=O)NCC(C)Oc3cccnc3)no2)c(Cl)c1 (stereo unspecified)	-17.3%	32.3*	28.4%	46.7	-15.4%	43.3*
CC(C)(Oc1ccc(Cl)cc1)C(=O)Nc1ccc2oc(=O)ccc2c1	?	-2.3	?	-65.7*	nt	-9.1
CNC(=S)N/N=C/c1ccccc1Cl	33.4%	10.4	57.8%	-2.0	-10.7%	-7.1
CC(C)NC(=O)c1nnc2n1CCN(Cc1ccc(Cl)c(F)c1)C2	nt	nt	nt	-1.1	nt	nt
Cc1ccc(CNC(=O)Cc2c(C(=O)O)c(C)cn2C)cc1	nt	nt	nt	11.8	nt	nt
SMILES	Pf growth 48h	Cycloheximide cs	Pf growth 96h	HCMV antiviral	HCV inhibitor	Shiga toxin inh
O=C(CCOc1ccccc1)N(Cc1cccnc1)c1nc2c(F)cccc2s1	nt	nt	nt	-25.0	nt	nt
CC(C)(C)OC(=O)NCCCC[C@H](NC(=O)c1nc[nH]c1C(=O)NC1CCN(C(=O)OC(C)(C)C)CC1)C(=O)OC(C)(C)C	2.08µM*	-4.8	2.33µM*	44.8	?	-14.2
COc1ccc(CCNC(=O)C(=O)NCCC2CCCCN2S(=O)(=O)c2cccs2)cc1 (stereo unspecified)	?	nt	7.38µM*	-29.6	?	nt
COc1ccc(N(C)C(=O)c2ccc3nc(-c4ccccc4)c(-c4ccccc4)nc3c2)cc1	?	-1.6	?	7.7	11.2µM*	-14.2
COc1ccc(NC(=O)CN(C)C(=O)c2cn(-c3ccccc3)nc2-c2ccc(Cl)cc2)cc1	10.4µM*	nt	?	-27.8	-27.1%	nt
Cc1ccc(-n2c(C)cc(/C=N/NC(N)=S)c2C)cc1	?	19.0*	125.5%	-14.6	?	-12.3
COc1cc(/C=C/c2nc3cc(Cl)ccc3c(=O)n2-c2ccc(C)cc2C)cc(OC)c1OC	nt	nt	nt	24.0	nt	nt
COc1ccc(C2c3c(oc4ccccc4c3=O)C(=O)N2c2nc(C)c(C)s2)cc1 (stereo unspecified)	nt	nt	nt	5.5	nt	nt
CC(=O)C1C(c2cccc(F)c2)NC(=O)NC1(O)C(F)(F)F (stereo unspecified)	-3.5%	0.5	4.65µM*	13.2	15.1%	-12.6
CSc1ccc(/C=N/NC(=O)c2ccccc2Cl)cc1	-17.8%	31.8*	-65.5%[5.75 µM]	60.2	?	91.3*
CC1CCN(C(=O)COC(=O)c2cc3ccccc3cc2O)CC1	32.8%	42.0*	19.0%	21.8	4.9%	58.7
O=S(=O)(Nc1cccc2nsnc12)c1ccccc1	nt	9.9	10.5%	-0.1	9.2%	0.9
CN(Cc1ccccc1)c1ccc(-c2nc(-c3ccco3)no2)cc1[N+](=O)[O-]	nt	nt	nt	94.3	nt	nt
CN(C)c1ccc(/C=N/NC(=O)c2ccc3nc[nH]c3c2)cc1	24.9%	15.8*	31.8%	19.3	3.1%	22.0*
O=Cc1cc2ccccc2nc1SCc1ccc(Cl)c(Cl)c1	-4.9%	11.8	-0.7%	-91.6*	6.6%	-7.4
COc1ccc(OC)c(CN2CCN(C(=O)CNC(=O)c3ccc(C(C)(C)C)cc3)CC2)c1	?	nt	11.7µM*	-27.8	1.4%	nt
S=C(NN=Cc1ccc2c(c1)OCO2)NN=Cc1ccc2c(c1)OCO2	nt	nt	nt	37.2	-4.3%	nt
COc1ccc(C(=O)OCC(O)COC(=O)c2ccc(OC)cc2)cc1	nt	nt	nt	55.0	-5.6%	nt
CCOc1ccc(-n2c(-c3cccs3)nc3ccccc3c2=O)cc1	0.6%	-3.8	9.28µM*	-66.2*	?	16.7
CCOc1ccc(NC(=O)Nc2cc(OCC(F)(F)F)cc(OCC(F)(F)F)c2)cc1	0.828µM*	7.3	1.85µM*	-13.5	?	6.9
CCc1ccc(C(=O)c2cn(CC(=O)Nc3ccc(F)c(F)c3)c3cc(OC)c(OC)cc3c2=O)cc1	nt	nt	nt	-67.4*	nt	nt
Cc1oc(=O)c(NC(=O)c2ccc(Cl)cc2)cc1C(=O)c1ccccc1	?	65.2*	-2.3%	-33.2	?	132.0*
Cc1ccc(NC(=S)c2ccncc2)cc1	21.8%	17.8	52.2%	-9.3	?	4.8
